About 2,000 (36%) of roughly 5,500 compounds were called active. Another 18% or so got no clear call; they are omitted. No stated cut-off is given here; in the data, active means normalized growth mostly below about 0.91 (no sharp cut-off); inconclusive means no clear call, values can overlap the other calls; inactive means mostly above about 0.92. The list shows a part of the results.
Assay: chemical genetic growth profiling, strain panel (AID 1159580);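 further: tested at 20 µM; growth read once vehicle control cultures reached saturation at 30 °C; 1 = growth at the plate median or of vehicle wells; lower values mean less growth of the strain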
Conditions: S. cerevisiae deletion strains, growth OD

Measured: normalized growth

NC(N)=NC(N)=NCCc1ccccc1
inactive: locus YHR030C, strain SLT2, active compounds read low 0.956 | locus YHR079C, strain IRE1, active compounds read low 0.96 | locus YJL095W, strain BCK1, active compounds read low 0.961 | locus YJR066W, strain TOR1, active compounds read low 0.953 | locus YLR113W, strain HOG1, active compounds read low 0.965 | locus YNL183C, strain NPR1, active compounds read low 0.916 | locus YOR231W, strain MKK1, active compounds read low 0.975 | locus YPL256C, strain CLN2, active compounds read low 0.934
